PubChem BioAssay
The source made the active and inactive calls.

How the values were obtained:
Albumin (Bos taurus) = Albumin (Bos taurus) (UniProt P02769); assay: compounds binding labelled BSA control protein – biochemical, small-molecule microarray, Alexa647 label, 635/667 nm fluorescence, artefact control for SMM control protein annotation, profiling panel (AID 1118); details: BSA-A647 binding, fluorescence 635 nm, higher = more signal;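 note: score merges 667 nm emission intensity and signal-to-noise per printed compound spot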
[1] = probe aXIP binding to arrayed compounds – biochemical, NeuroSMM set, 635/667 nm fluorescence, primary screen (AID 1119); details: small-molecule microarray, higher = more signal, called active from +8 up or from −8 down;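 note: probe is the protein aXip251-270 applied at 1 µg/mL to compound-printed slides; binding of probe to printed compounds measured as 667 nm fluorescence plus signal to noise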
[2] = probe aNOTCH3 binding on compound microarray – biochemical, small-molecule microarray, 635/667 nm fluorescence, primary screen (AID 1120); details: higher = more signal;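 note: probe is a biotin-tagged antibody raised against NOTCH3 rather than NOTCH3 protein; score merges spot fluorescence near 667 nm with spot signal to noise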
[3] = probe aNOTCH2 binding on compound microarray – biochemical, small-molecule microarray, 635/667 nm fluorescence, primary screen (AID 1121); details: higher = more signal;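 note: score merges feature fluorescence read at 667 nm with its signal to noise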
[4] = molecular target: Carbonic anhydrase 2 (Homo sapiens) (UniProt P00918); assay: compounds binding carbonic anhydrase 2 – biochemical, small-molecule microarray, Alexa647-labelled CAII, profiling panel (AID 1122); details: CAII-A647 binding fluorescence, higher = more signal
[5] = COS7 lysate on small-molecule microarray, probe aHis, 635 nm (AID 1123); details: COS7 cell lysate, fluorescence, higher = more signal;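 note: z-score combines 667nm fluorescence intensity with signal-to-noise per printed compound spot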
[6] = probe aLAP1 signal on lysate-treated microarray – cell lysate, small-molecule microarray, COS7 lysate, primary screen (AID 1124); details: probe aLAP1, fluorescence, higher = more signal;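 note: lysate comes from COS7 cells expressing LAP1 and is applied at 0.3 µg/mL; score merges spot fluorescence near 667 nm with signal-to-noise over triplicate slides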
Sam68 (KHDRBS1) = assay: compounds binding KHDRBS1 protein – biochemical, small-molecule microarray, 635 nm fluorescence, primary screen (AID 1125); details: higher = more signal;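 note: score merges 667 nm channel intensity with signal to noise over triplicate slides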
[7] = test system: Chordin-like protein 2 (CHRDL2); assay: compounds binding chordin-like 2 – biochemical, small-molecule microarray, 635 nm fluorescence, primary screen (AID 1126); details: fluorescence 635 nm, higher = more signal;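 note: printed compound slides probed with Chrdl2 protein at 4 µg/mL for 1 h at 4 C; score merges 667 nm emission intensity with signal to noise over three replicate slides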
[8] = molecular target: Concanavalin-A (Canavalia ensiformis) (UniProt P02866); assay: compounds binding concanavalin A lectin – biochemical, small-molecule microarray, Alexa647 label, 635 nm, artefact control for SMM control protein annotation, primary screen (AID 1127); details: ConA-A647 binding fluorescence, higher = more signal;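 note: z combines 667 nm emission intensity with signal-to-noise across three replicate slides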
[9] = compounds binding Alexa647 anti-His antibody – biochemical, small-molecule microarray, 635 nm fluorescence, artefact control for SMM control protein annotation, primary screen (AID 1128); details: higher = more signal;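 note: score merges feature fluorescence with signal-to-noise for each printed compound spot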
[10] = test system: Human papillomavirus type 1a E7 protein (residues 1-88); assay: HPV1a E7 small-molecule binders, primary screen, biochemical, small-molecule microarray, residues 1-88, 635 nm (AID 1129); details: small-molecule microarray binding, fluorescence 635 nm; higher = more signal
[11] = molecular target: Focal adhesion kinase 1 (Homo sapiens) (UniProt Q05397); assay: PTK2 protein binding on printed compound slides – biochemical, small-molecule microarray, 635/667 nm fluorescence, BSA, DTT, primary screen (AID 1130); details: 635 nm fluorescence, higher = more signal;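 note: composite of spot emission at 667 nm and signal to noise over triplicate slides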
[12] = test system: Fibrinogen (Alexa647-labelled); assay: Alexa647-fibrinogen binding to printed small molecules – biochemical, small-molecule microarray, 635/667 nm fluorescence, artefact control for SMM control-protein annotation, profiling panel (AID 1131); details: fibrinogen-A647 binding fluorescence, higher = more signal;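 note: z-score merges 667 nm fluorescence with per-spot signal-to-noise over triplicate slides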
[13] = molecular target: Follistatin (Homo sapiens) (UniProt P19883); assay: FST protein binding to printed compounds – biochemical, small-molecule microarray, 635/667 nm fluorescence, primary screen (AID 1132); details: 635 nm fluorescence, higher = more signal
[14] = molecular target: Fibroblast growth factor 2 (Homo sapiens) (UniProt P09038); assay: basic fibroblast growth factor binding to printed compounds – biochemical, small-molecule microarray, 635/667 nm fluorescence, primary screen (AID 1133); details: FGF2, fluorescence 635/667, higher = more signal
[15] = JC-1 mitochondrial potential readout, lung cancer cells – cell-based, A549, JC-1 fluorescence, basal, 24 h, 100 nL, profiling panel (AID 1138); details: higher = more signal;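 note: A549 lung adenocarcinoma cells under basal conditions with no added stimulus; test concentration not given here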
Lefty1 = Lefty1 protein binding to printed compounds – biochemical, small-molecule microarray, 635/667 nm fluorescence, primary screen (AID 1139); details: fluorescence 635/667, higher = more signal
[16] = test system: wheat germ agglutinin (Triticum aestivum), Alexa647-labelled; assay: Alexa647-WGA lectin binding to printed small molecules – biochemical, small-molecule microarray, 635/667 nm fluorescence, artefact control for SMM control-protein annotation, profiling panel (AID 1140); details: WGA-A647 binding, 635 nm fluorescence, higher = more signal;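 note: score merges 667 nm feature emission with signal to noise over triplicate slides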
[17] = molecular target: Luciferin 4-monooxygenase (Photinus pyralis) (UniProt P08659); assay: inhibition of purified Photinus pyralis luciferase – biochemical, luminescence, purified enzyme, 2006 set, primary screen (AID 1141); details: purified firefly luciferase, SteadyGlo luminescence, 30 min; higher = more signal, called active from +8 up or from −8 down;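 note: cell-free assay with purified firefly luciferase at 100 ng per well in PBS; test concentration not given here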
Chain of Luciferin 4-monooxygenase (Photinus pyralis) (P08659 whole entry, looked up): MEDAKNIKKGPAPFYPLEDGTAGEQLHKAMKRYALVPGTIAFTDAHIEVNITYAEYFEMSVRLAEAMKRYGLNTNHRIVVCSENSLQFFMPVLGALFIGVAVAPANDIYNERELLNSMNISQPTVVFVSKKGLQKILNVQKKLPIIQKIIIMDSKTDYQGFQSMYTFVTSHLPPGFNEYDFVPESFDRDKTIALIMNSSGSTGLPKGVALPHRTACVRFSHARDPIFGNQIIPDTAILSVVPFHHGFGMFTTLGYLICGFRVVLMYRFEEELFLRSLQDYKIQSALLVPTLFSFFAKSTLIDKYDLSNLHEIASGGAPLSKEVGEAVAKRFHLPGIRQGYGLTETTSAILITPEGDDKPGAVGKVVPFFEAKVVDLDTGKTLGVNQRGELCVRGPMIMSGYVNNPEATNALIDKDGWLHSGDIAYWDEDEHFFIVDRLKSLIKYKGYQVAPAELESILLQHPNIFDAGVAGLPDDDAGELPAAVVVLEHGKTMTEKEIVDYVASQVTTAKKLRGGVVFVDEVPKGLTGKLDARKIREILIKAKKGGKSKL

Chain of Concanavalin-A (Canavalia ensiformis) (P02866 whole entry, looked up): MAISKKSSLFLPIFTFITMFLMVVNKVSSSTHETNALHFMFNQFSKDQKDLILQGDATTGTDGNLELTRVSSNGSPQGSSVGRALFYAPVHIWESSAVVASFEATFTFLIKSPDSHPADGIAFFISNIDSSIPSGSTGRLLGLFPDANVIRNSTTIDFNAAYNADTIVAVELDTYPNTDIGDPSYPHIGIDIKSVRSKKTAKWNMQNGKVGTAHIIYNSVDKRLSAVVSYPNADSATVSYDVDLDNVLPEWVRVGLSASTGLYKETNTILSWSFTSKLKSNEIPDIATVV
Chain of Albumin (Bos taurus) (P02769 whole entry, looked up): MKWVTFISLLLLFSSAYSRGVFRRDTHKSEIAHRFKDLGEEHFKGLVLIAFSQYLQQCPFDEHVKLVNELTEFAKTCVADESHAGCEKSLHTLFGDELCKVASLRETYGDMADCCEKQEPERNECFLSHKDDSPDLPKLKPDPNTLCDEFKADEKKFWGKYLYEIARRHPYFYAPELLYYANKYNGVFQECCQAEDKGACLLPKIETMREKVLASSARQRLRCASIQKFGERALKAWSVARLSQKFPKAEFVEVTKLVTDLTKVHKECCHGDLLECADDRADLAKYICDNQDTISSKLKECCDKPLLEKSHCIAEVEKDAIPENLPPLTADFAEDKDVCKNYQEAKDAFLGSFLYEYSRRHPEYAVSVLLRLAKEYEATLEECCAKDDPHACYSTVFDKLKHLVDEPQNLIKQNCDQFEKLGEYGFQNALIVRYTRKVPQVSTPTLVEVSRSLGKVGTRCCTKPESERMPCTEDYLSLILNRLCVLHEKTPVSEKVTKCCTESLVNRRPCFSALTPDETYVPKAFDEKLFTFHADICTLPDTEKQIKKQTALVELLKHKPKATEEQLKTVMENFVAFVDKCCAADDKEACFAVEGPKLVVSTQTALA
Chain of Focal adhesion kinase 1 (Homo sapiens) (Q05397 whole entry, looked up): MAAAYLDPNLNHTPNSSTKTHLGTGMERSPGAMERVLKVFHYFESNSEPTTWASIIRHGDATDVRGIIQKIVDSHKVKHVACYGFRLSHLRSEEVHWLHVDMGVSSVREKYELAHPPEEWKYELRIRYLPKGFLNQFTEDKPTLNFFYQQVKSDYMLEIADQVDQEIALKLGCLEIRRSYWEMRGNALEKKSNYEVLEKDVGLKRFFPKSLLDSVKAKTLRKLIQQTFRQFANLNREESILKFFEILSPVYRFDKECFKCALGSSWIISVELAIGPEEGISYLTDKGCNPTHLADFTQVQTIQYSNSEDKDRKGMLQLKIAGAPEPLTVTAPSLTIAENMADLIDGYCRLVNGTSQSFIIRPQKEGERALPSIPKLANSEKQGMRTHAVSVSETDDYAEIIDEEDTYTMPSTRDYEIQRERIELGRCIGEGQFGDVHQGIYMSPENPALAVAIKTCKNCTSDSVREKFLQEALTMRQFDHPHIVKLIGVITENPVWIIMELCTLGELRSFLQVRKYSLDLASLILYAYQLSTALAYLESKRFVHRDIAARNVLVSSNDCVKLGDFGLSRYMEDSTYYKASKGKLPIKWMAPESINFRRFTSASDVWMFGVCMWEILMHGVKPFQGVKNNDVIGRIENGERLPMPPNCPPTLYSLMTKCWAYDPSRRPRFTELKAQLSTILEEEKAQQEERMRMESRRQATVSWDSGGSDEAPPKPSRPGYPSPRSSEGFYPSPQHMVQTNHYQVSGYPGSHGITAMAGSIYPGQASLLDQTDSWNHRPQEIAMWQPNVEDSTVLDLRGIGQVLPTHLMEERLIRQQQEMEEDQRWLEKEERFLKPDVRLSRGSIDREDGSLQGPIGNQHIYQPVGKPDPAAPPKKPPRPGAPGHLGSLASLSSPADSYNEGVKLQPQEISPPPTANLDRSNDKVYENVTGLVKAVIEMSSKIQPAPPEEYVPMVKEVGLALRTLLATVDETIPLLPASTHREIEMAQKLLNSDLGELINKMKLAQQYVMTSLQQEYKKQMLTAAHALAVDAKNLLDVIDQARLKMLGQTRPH
Chain of Follistatin (Homo sapiens) (P19883 whole entry, looked up): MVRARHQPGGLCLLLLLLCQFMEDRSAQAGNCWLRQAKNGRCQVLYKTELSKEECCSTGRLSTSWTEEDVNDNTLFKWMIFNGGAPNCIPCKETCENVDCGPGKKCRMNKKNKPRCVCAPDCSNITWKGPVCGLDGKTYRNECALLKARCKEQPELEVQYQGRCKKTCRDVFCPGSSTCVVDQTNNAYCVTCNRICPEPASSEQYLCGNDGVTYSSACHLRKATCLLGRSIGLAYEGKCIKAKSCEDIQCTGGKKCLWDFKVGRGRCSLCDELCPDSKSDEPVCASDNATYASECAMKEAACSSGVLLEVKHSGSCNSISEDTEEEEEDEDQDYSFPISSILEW
Chain of Fibroblast growth factor 2 (Homo sapiens) (P09038 whole entry, looked up): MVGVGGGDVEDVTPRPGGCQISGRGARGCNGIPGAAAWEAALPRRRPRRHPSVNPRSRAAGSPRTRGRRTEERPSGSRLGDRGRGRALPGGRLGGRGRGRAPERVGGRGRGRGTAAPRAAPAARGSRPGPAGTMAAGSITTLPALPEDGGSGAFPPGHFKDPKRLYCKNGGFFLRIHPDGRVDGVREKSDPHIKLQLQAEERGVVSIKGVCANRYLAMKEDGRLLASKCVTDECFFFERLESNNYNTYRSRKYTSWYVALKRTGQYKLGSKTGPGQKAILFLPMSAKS

Row | SMILES | composite z-score (Albumin (Bos taurus)) | composite Z-score [1] | composite z-score [2] | composite z-score [3] | composite z-score [4] | composite z-score [5] | composite z-score [6] | composite z-score (Sam68 (KHDRBS1)) | composite z-score [7] | composite z-score [8] | composite z-score [9] | composite z-score [10] | composite z-score [11] | composite z-score [12] | composite z-score [13] | composite z-score [14] | z-score [15] | composite z-score (Lefty1) | composite z-score [16] | z-score [17]
1 | COc1ccccc1CN1C(=O)c2ccccc2[C@@H](C(=O)NCc2ccccc2)[C@@H]1c1ccc(CO)cc1 | 0.431 | -0.549 (inactive) | -0.293 | -0.0984 | 0.544 | 1.15 | 1.54 | 1.09 | -0.353 | 0.305 | 1.99 | 0.464 | 0.377 | 0.688 | 0.211 | 0.546 | 1.03 | 0.423 | 0.397 | -0.898 (inactive)
2 | COCCCNC(=O)[C@@H]1c2ccccc2C(=O)N(Cc2ccccc2)[C@H]1c1ccc(CO)cc1 | 0.405 | 0.59 (inactive) | 0.235 | 0.13 | 0.787 | 1.48 | 1.1 | 0.814 | 0.634 | 0.458 | 1.67 | 1.01 | -0.174 | 0.185 | 0.928 | 0.594 | 1.29 | 0.206 | 0.31 | 0.519 (inactive)
3 | COc1ccc(CCNC(=O)[C@@]2(c3ccc([N+](=O)[O-])cc3)CC(=O)N(CC34CC5CC(CC(C5)C3)C4)[C@@H]2c2ccc(CO)cc2I)cc1 | -0.367 | -0.355 (inactive) | -0.332 | -0.214 | 0.0976 | 2.27 | 0.283 | 0.925 | 0.394 | 0.834 | 1.35 | 1.17 | 0.458 | 0.478 | 1.39 | 1.37 | -1.36 | 0.881 | 0.913 | 0.641 (inactive)
4 | CC(C)NC(=O)[C@@]1(Cc2ccccc2I)c2ccccc2C(=O)N(Cc2ccccc2Cl)[C@H]1c1ccc(CO)cc1 | 0.0517 | 0.786 (inactive) | -0.0573 | -0.0741 | 0.506 | 1.73 | -0.0064 | 1.29 | 0.432 | 1.1 | 2.99 | 1.2 | 0.252 | 0.443 | 1.19 | 0.566 | 1.46 | 0.443 | 0.858 | -0.577 (inactive)
5 | COC(=O)C(CC#Cc1ccc2c(c1)[C@]1(C(=O)N2)[C@H](c2ccc(O)cc2)N2[C@H](c3ccccc3)[C@H](c3ccccc3)OC(=O)[C@H]2[C@@H]1C(=O)N1CCN(c2ncccn2)CC1)C(=O)OC | 0.518 | 0.471 (inactive) | 0.166 | 0.0669 | 0.476 | 2.47 | 0.415 | 1.28 | 0.0801 | 1.11 | 3.29 | 1.23 | 0.809 | 0.975 | 0.771 | 0.208 | -0.35 | 0.162 | 1.2 | -0.078 (inactive)
6 | CN1CCC(CCCO)=CC1c1cccs1 (stereo not given) | -0.552 | 0.639 (inactive) | -0.0048 | -0.148 | 0.74 | -0.743 | -0.476 | -0.203 | -0.154 | -0.384 | -0.321 | -0.902 | -0.698 | 0.0141 | -0.0163 | 0.184 | 0.391 | 0.118 | -0.485 | 0.0421 (inactive)
7 | COCCOC(=O)N1C(=O)[C@@]2(c3ccccc31)[C@H](C(N)=O)[C@H]1C(=O)O[C@H](c3ccccc3)[C@H](c3ccccc3)N1[C@@H]2c1ccc(O)cc1 | 0.737 | 0.573 (inactive) | -0.162 | -0.104 | 0.54 | 2.37 | 0.325 | 0.371 | -0.169 | 0.237 | 0.142 | 1.04 | 0.386 | -0.649 | 0.412 | -0.488 | 0.381 | 0.429 | 0.839 | -1.65 (inactive)
8 | CCCCN1CC=CC23O[C@@H]4/C=C\CCCOC(=O)C4[C@H]2C(=O)N(CCCO)[C@@H]3C1=O (stereo not given in full) | -0.314 | 0.949 (inactive) | -0.229 | -0.18 | 0.939 | 1.28 | 1.82 | -0.158 | -0.824 | -1.4 | 2.36 | -0.43 | -0.226 | -1.73 | -0.98 | -0.251 | 0.259 | -0.0249 | -0.151 | 0.633 (inactive)
9 | N#Cc1ccc(C(O)C2C=CC3C(=O)N(c4ccccc4)C(=O)C3N2Nc2ccccc2F)cc1 (stereo not given) | 1.01 | -0.187 (inactive) | 0.173 | -0.0771 | 0.675 | 1.99 | 0.555 | 0.864 | -0.284 | 0.883 | 2.59 | 1.05 | 0.152 | 0.97 | 0.269 | 0.191 | 0.0535 | 0.284 | 0.144 | 1.79 (inactive)
10 | CS(=O)(=O)CCOC(=O)C1=CC(CCCO)=CC(c2ccc(CN3CCCC3)cc2)N(Cc2cccc(OC(F)(F)F)c2)C=C1C(=O)OCCS(C)(=O)=O (stereo not given) | 0.0883 | 0.25 (inactive) | 0.111 | -0.0254 | 0.454 | 1.16 | 0.0212 | 1.26 | 0.379 | 0.644 | 1.26 | 1.09 | 0.366 | 0.675 | 0.962 | 0.964 | 3.17 | 0.889 | 0.404 | -2.68 (inactive)
11 | O=C(CS)NCCCCCNC(=O)[C@H]1C[C@H]2C(=O)NCC(=O)N2[C@H]1c1ccc(O)cc1 | -0.366 | 0.161 (inactive) | -0.372 | -0.185 | 0.281 | -0.29 | -0.474 | -1.3 | -0.559 | -0.0836 | -0.0453 | -1.16 | -0.437 | -3.23 | -0.0739 | 0.258 | -0.0966 | 0.0911 | -0.125 | 0.612 (inactive)
